# Source: PubChem BioAssay AID1578 (Sanford-Burnham Center for Chemical Genomics, 2009)
# Out of some 290,000 compounds screened, about 3,000 (1%) were called active. No stated cut-off is given here; in the data, active means inhibition mostly above about 36% (no sharp cut-off); inactive means mostly below about 34%. For the sample, actives were picked, then their nearest neighbours and some compounds at random.
# Assay: inhibition of NOD1-driven NF-kB reporter – cell-based, luminescence, uHTS, primary screen (AID 1578);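 further: HEK-293T reporter cells stimulated with the NOD1 agonist gamma-tri-DAP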
# Settings: NOD1-driven NF-kB luciferase reporter cells, at 4 µM, stronger effect = higher value
row,SMILES,inhibition
1,CC1(C)Cc2c(sc3[nH]c(=S)n(Cc4ccccc4)c(=O)c23)CO1,-3.1% (inactive)
2,CCOc1ccc(OCc2cccc(C(=O)N3CCCC3)c2)cc1,-38% (inactive)
3,CCOC(=O)N/N=C/c1cn(CCCOc2ccc(C)cc2)c2ccccc12,31.1% (inactive)
4,OCCNCCCCOc1cccc(Br)c1,75.8% (active)
5,COc1ccc(/C=C/c2nc3ccccc3n2C)cc1,74.4% (active)
6,Cc1csc(NC(=O)CSc2nc(C(C)C)nc3ccccc23)n1,12.9% (inactive)
7,COc1cccc(-c2c[nH]c(=O)[nH]c2=O)c1,-6.8% (inactive)
8,CC1CCCCN1C(=O)C(=O)c1cn(CC(=O)N2CCCCCC2)c2ccccc12 (stereo not drawn),-20.8% (inactive)
9,CCc1nnc(NC(=O)C2CCN(c3cnccn3)CC2)s1,-4.1% (inactive)
10,COc1ccc2nc(NCCCO)[nH]c2c1,-28.1% (inactive)
11,c1ccc2c(c1)N1CCCN=C1N2CCN1CCCCC1,-32.5% (inactive)
12,COc1ccccc1CC(=O)NC1CC1,-10.2% (inactive)
13,CCOc1ccc(/C=N/NC(=O)c2ccc(CSc3nc4ccccc4[nH]3)cc2)cc1,66.9% (active)
14,COCCCn1c(SCCc2ccccc2)nc2cc(OC)c(OC)cc2c1=N,49.8% (active)
15,CCOc1ccc(OCc2ccc(C(=O)NC(C)C)o2)cc1,-2.6% (inactive)
16,COc1ccc(CCN2CC(C(=O)NC3CCCCC3)CC2=O)cc1OC (stereo not drawn),-2% (inactive)
17,O=C(O)c1cc(-c2ccco2)nc2cc3ccccc3cc12,-6.3% (inactive)
18,COc1ccc(Nc2nc3ccccc3nc2NS(=O)(=O)c2cccs2)c(OC)c1,18% (inactive)
19,Cc1c(C(=O)NCCSCc2cccc(C(F)(F)F)c2)cnn1-c1ccc(F)cc1,-3.5% (inactive)
20,COc1ccc(Nc2nccc(-c3cccc(N)c3)n2)cc1,6.7% (inactive)
21,Nc1cc(N)nc(SCC(=O)Nc2ccccc2)n1,17.4% (inactive)
22,CCOc1ccc(C(=O)N/N=C(\c2ccccc2)c2ccccn2)cc1,63.3% (inactive)
23,COc1cccc(N2C(=O)N(c3ccccc3Cl)C3CS(=O)(=O)CC32)c1 (stereo not drawn),-14.5% (inactive)
24,O=C(O)CCCCCNCc1ccncc1,-8% (inactive)

row,SMILES,inhibition
1,Cc1cc2oc(=O)sc2cc1NS(=O)(=O)c1cccc2cccnc12,-17.4% (inactive)
2,CCOP(=O)(OCC)C(NC(C)=O)C(=O)c1ccccc1 (stereo not drawn),-30.2% (inactive)
3,Cc1ccc2nc(-c3ccc(O)c(O)c3)cn2c1,-18.6% (inactive)
4,COc1ccc([N+](=O)[O-])cc1Nc1ncnc2ccccc12,-1.9% (inactive)
5,Cc1ccc(NC(=O)CSc2nn(-c3ccc(Cl)cc3)c(=S)s2)cc1S(=O)(=O)N(C)C,53.2% (inactive)
6,Cc1nn(-c2ccccc2)c(=S)n1-c1ccccc1,-7% (inactive)
7,Nc1nc(SCC(=O)Nc2ncc(C(F)(F)F)cc2Cl)n[nH]1,65.2% (active)
8,CC1c2[nH]c3ccccc3c2C[C@H]2C(=O)N(CCO)CC(=O)N12 (stereo partly drawn),-2.7% (inactive)
9,CCC(CC)c1nnc(NC(=O)c2ccc3c(c2)OCO3)s1,-53.7% (inactive)
10,Cc1cc(C(=O)NNS(=O)(=O)c2ccc(C(C)(C)C)cc2)nn1C(C)(C)C,-6.5% (inactive)
11,CC(=O)Nc1ccc(S(=O)(=O)Nc2ccn(Cc3ccccc3Cl)n2)cc1,-42.3% (inactive)
12,COc1ccc(C(=O)CN2C(=O)c3ccccc3C2=O)cc1,-9.8% (inactive)
13,N#Cc1c(NC(=O)c2ccccc2Cl)n(Cc2ccccc2)c2nc3ccccc3nc12,83.5% (active)
14,Cc1c(CCOC(=O)c2cccc([N+](=O)[O-])c2)sc[n+]1CC(=O)c1ccccc1,-44.5% (inactive)
15,CC(C)N=c1scc(-c2cccs2)n1/N=C/c1ccc(O)c(O)c1O,54.6% (inactive)
16,Cc1csc2c(NC3CCN(Cc4ccccc4)CC3)ncnc12,5% (inactive)
17,CCn1cc(C(=O)NCCCOC)c(=O)c2cc(S(=O)(=O)N(C)C3CCCCC3)ccc21,-10.9% (inactive)
18,O=C(Nc1nnc(C(F)(F)F)s1)c1c(F)cccc1F,2% (inactive)
19,CN(C)c1ccc(/C=C/c2ccc3ccccc3n2)cc1,59.1% (active)
20,COc1ccc(C(=O)O)cc1NC(=S)NC(=O)Cc1ccc(Cl)cc1,-11.2% (inactive)
21,CCOc1ccc(C(=O)NCc2ccncc2)cc1,-14.8% (inactive)
22,Oc1ccc(Br)cc1C=Nc1ccc2c3c(cccc13)CC2,101% (active)
23,CC1CCN(CC(=O)n2c3c(c4ccccc42)CCCC3)CC1,7.8% (inactive)
24,Cc1ccc(-n2c(SCC(=O)Nc3ccc(C(=O)O)cc3)nnc2-c2ccncc2)cc1,-9.4% (inactive)

row,SMILES,inhibition
1,COC(=O)c1ccc(CSc2cc(C)c3ccccc3n2)o1,-55.1% (inactive)
2,CCOC(=O)c1c(C)[n+]([O-])c2ccc3c(non3O)c12,-24.8% (inactive)
3,Cc1ccc(S(=O)(=O)N2CCN(c3ccc([N+](=O)[O-])cn3)CC2)cc1,-9.1% (inactive)
4,CCSC(=S)c1c(C)[nH]n(-c2ccccc2)c1=O,1.7% (inactive)
5,COc1ccccc1N1CCN(C(=O)C2CC=CCC2C(=O)O)CC1 (stereo not drawn),-7.7% (inactive)
6,COc1ccc(NS(=O)(=O)c2cc(NC(=O)CC(=O)c3ccc([N+](=O)[O-])cc3)ccc2C)cc1,54.7% (active)
7,CN(C)CCN(C(=O)c1ccc(N2C(=O)CCC2=O)cc1)c1nc2cc3c(cc2s1)OCO3,-20.4% (inactive)
8,COc1ccc(CNS(=O)(=O)c2ccc(OC)cc2)cc1,-1.2% (inactive)
9,CCOC(=O)C1=C(C)NC(=O)NC1c1ccc2c(c1)OCO2 (stereo not drawn),18% (inactive)
10,CCOCCCNC(=S)N1CCN(CC)CC1,-22.2% (inactive)
11,Oc1ccc(-c2nc3ccccc3s2)cc1,-6.1% (inactive)
12,O=C(c1ccc(S(=O)(=O)N2CCCC2)cc1)N(Cc1ccco1)C1CCS(=O)(=O)C1 (stereo not drawn),-10.9% (inactive)
13,O=S(=O)(c1cnc(Cl)c(Cl)c1)N1CCN(c2ncccn2)CC1,-5.2% (inactive)
14,COc1cccc(-n2c([S-])c(C(=O)Nc3ccc(C(F)(F)F)cc3)[n+]3ccccc23)c1,-8.9% (inactive)
15,Cc1ccc(CNC(=O)C2CCCN(S(=O)(=O)c3c(C)[nH]c(=O)[nH]c3=O)C2)cc1 (stereo not drawn),-3.9% (inactive)
16,Cc1ccc(-n2c(-c3ccccc3)c[n+]3c2CCc2ccccc2-3)c(C)c1,66% (active)
17,Cc1nc(N2CCN(c3ccccn3)CC2)c2c(C)c(C(=O)Nc3ccc(F)cc3F)sc2n1,12.3% (inactive)
18,C=CCNC(=S)N1CCC(C(=O)c2ccc(F)cc2)CC1,-20.4% (inactive)
19,Cc1ccc2sc(N(CCCN(C)C)C(=O)CCS(=O)(=O)c3ccccc3)nc2c1C,-27% (inactive)
20,O=C(c1ccccc1)c1c[nH]c2ccccc12,-14.2% (inactive)
21,CC1CCCC(C)N1C(=O)c1cc(-c2cccs2)on1 (stereo not drawn),-28.6% (inactive)
22,CC(=O)CSc1ccc(-c2nc3cc(C)c(C)cc3[nH]2)cn1,58.4% (active)
23,COCCN(Cc1cc2cc3c(cc2nc1Cl)OCO3)C(C)=O,6.5% (inactive)
24,CCc1ccc(N(CC(=O)N2CCN(Cc3ccccc3)CC2)S(C)(=O)=O)cc1,-32.3% (inactive)

row,SMILES,inhibition
1,CNC(=S)Nc1cccc2[nH]ncc12,-6.5% (inactive)
2,Cc1c(NC(=O)c2ccccc2)c(=O)n(-c2ccccc2)n1C,-17.8% (inactive)
3,Cc1[nH]nc2c1C(c1ccc3c(c1)OCO3)C(C#N)=C(N)O2 (stereo not drawn),-33.1% (inactive)
4,O=C(Cc1ccccc1F)Nc1nc(-c2cccnc2)cs1,-9.2% (inactive)
5,O=C(NC1CCCC1)C(c1ccc(F)cc1)N(C(=O)c1csnn1)c1ccccc1 (stereo not drawn),-27.7% (inactive)
6,CCn1ncc(Br)c1C(=O)NC1CCCCCCC1,-9% (inactive)
7,COc1ccc(CC(=O)N/N=C\c2cc(Br)c(O)c(Br)c2)cc1,17% (inactive)
8,Cc1cccc(NC(=O)Nc2cccc(C#N)c2)n1,-17.2% (inactive)
9,COc1ccccc1CNC(=O)c1ccccc1OC,-29.5% (inactive)
10,CN1CCN(C(=S)Nc2ccc(Oc3ccccc3)cc2)CC1,6.6% (inactive)
11,CCOC(=O)CCCCCN(Cc1ccccc1)S(=O)(=O)c1ccc([N+](=O)[O-])cc1,-22.1% (inactive)
12,O=C1c2cccnc2C(=O)N1c1cccc(-c2nc3ccccc3o2)c1,-23.4% (inactive)
13,Cc1cccc(N2CCN(Cc3nc(-c4ccc(F)cc4F)oc3C)CC2)n1,-6.3% (inactive)
14,CC(=O)c1c(CC(=O)O)[nH]n(-c2nc3ccccc3s2)c1=O,79.8% (active)
15,CN(Cc1ccccc1)C(=O)c1ccccc1NC(=O)c1ccccc1,-20.6% (inactive)
16,Cc1cccc(NC(=S)N/N=C(\c2ccccc2)C(C)C)c1,-62.9% (inactive)
17,Cc1cc(C)c(NC(=S)N(CCCN2CCN(C)CC2)Cc2cccs2)c(C)c1,-25.1% (inactive)
18,O=C(O)c1cccc(C(=O)c2cccc(C(=O)O)c2)c1,-26.4% (inactive)
19,COc1ccc(-n2c(=O)[nH]c3cc(C(=O)NCCc4ccc(Cl)cc4)ccc3c2=O)cc1OC,7.4% (inactive)
20,COc1ccc(NCCC(O)c2ccc(Cl)cc2)cc1 (stereo not drawn),-11.5% (inactive)
21,Cc1nc2ccc(NC(=O)c3ccc(S(=O)(=O)N(C)C)cc3)cc2s1,-37.4% (inactive)
